# From PubChem BioAssay AID1159580 (chemical genetic matrix, 2015)
# About 2,000 (36%) of roughly 5,500 compounds were called active. Roughly 18% stayed inconclusive and do not appear here. The list shows a part of the results. Unmarked numbers belong to inactive results. No stated cut-off is given here; in the data, active means normalized growth mostly below about 0.91 (no sharp cut-off); inconclusive means no clear call, values can overlap the other calls; inactive means mostly above about 0.92.
# Test: chemical genetic growth profiling, strain panel (AID 1159580);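 further: tested at 20 µM; growth read once vehicle control cultures reached saturation at 30 °C; 1 = growth at the plate median or of vehicle wells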
# Settings: growth OD
smiles,measurement,setting,value
O=C(O)CF,normalized growth,"S. cerevisiae deletion strains, locus YJR043C, strain POL32, stronger effect = lower value",0.984
same,normalized growth,"S. cerevisiae deletion strains, locus YJR075W, strain HOC1, stronger effect = lower value",0.992
same,normalized growth,"S. cerevisiae deletion strains, locus YKL009W, strain mrt4, stronger effect = lower value",0.915
same,normalized growth,"S. cerevisiae deletion strains, locus YKL068W, stronger effect = lower value",1.01
same,normalized growth,"S. cerevisiae deletion strains, locus YKL085W, strain MDH1 (second series), stronger effect = lower value",1
same,normalized growth,"S. cerevisiae deletion strains, locus YKL085W, strain MDH1, stronger effect = lower value",1
same,normalized growth,"S. cerevisiae deletion strains, locus YKL160W, strain elf1, stronger effect = lower value",0.988
same,normalized growth,"S. cerevisiae deletion strains, locus YKL190W, strain CNB1, stronger effect = lower value",1
same,normalized growth,"S. cerevisiae deletion strains, locus YKR001C, strain vps1, stronger effect = lower value",0.976
same,normalized growth,"S. cerevisiae deletion strains, locus YKR026C, strain gcn3, stronger effect = lower value",1.03
same,normalized growth,"S. cerevisiae deletion strains, locus YKR091W, strain srl3, stronger effect = lower value",1.02
same,normalized growth,"S. cerevisiae deletion strains, locus YLL001W, strain dnm1, stronger effect = lower value",1.02
same,normalized growth,"S. cerevisiae deletion strains, locus YLL026W, stronger effect = lower value",1.01
same,normalized growth,"S. cerevisiae deletion strains, locus YLL041C, strain sdh2, stronger effect = lower value",1.03
same,normalized growth,"S. cerevisiae deletion strains, locus YLR027C, strain aat2, stronger effect = lower value",1.01
same,normalized growth,"S. cerevisiae deletion strains, locus YLR039C, strain RIC1, stronger effect = lower value",0.997
same,normalized growth,"S. cerevisiae deletion strains, locus YLR058C, strain SHM2, stronger effect = lower value",0.993
same,normalized growth,"S. cerevisiae deletion strains, locus YLR102C, strain apc9, stronger effect = lower value",0.99
same,normalized growth,"S. cerevisiae deletion strains, locus YLR221C, strain rsa3, stronger effect = lower value",1.03
same,normalized growth,"S. cerevisiae deletion strains, locus YLR258W, strain gsy2, stronger effect = lower value",1.04
same,normalized growth,"S. cerevisiae deletion strains, locus YLR262C, strain YPT6 (second series), stronger effect = lower value",1.04
same,normalized growth,"S. cerevisiae deletion strains, locus YLR262C, strain YPT6, stronger effect = lower value",1.01
same,normalized growth,"S. cerevisiae deletion strains, locus YLR268W, strain sec22, stronger effect = lower value",0.974
same,normalized growth,"S. cerevisiae deletion strains, locus YLR320W, strain mms22, stronger effect = lower value",1.04
same,normalized growth,"S. cerevisiae deletion strains, locus YLR330W, strain CHS5, stronger effect = lower value",0.991
same,normalized growth,"S. cerevisiae deletion strains, locus YLR342W, strain FKS1 (second series), stronger effect = lower value",0.989
same,normalized growth,"S. cerevisiae deletion strains, locus YLR342W, strain FKS1, stronger effect = lower value",1.02
same,normalized growth,"S. cerevisiae deletion strains, locus YLR357W, strain rsc2, stronger effect = lower value",1.02
same,normalized growth,"S. cerevisiae deletion strains, locus YLR370C, strain arc18, stronger effect = lower value",1.04
same,normalized growth,"S. cerevisiae deletion strains, locus YLR371W, strain rom2, stronger effect = lower value",0.968
same,normalized growth,"S. cerevisiae deletion strains, locus YLR384C, strain iki3, stronger effect = lower value",1.02
same,normalized growth,"S. cerevisiae deletion strains, locus YLR418C, strain cdc73, stronger effect = lower value",1.04
same,normalized growth,"S. cerevisiae deletion strains, locus YML016C, strain PPZ1, stronger effect = lower value",0.99
same,normalized growth,"S. cerevisiae deletion strains, locus YML032C, strain rad52, stronger effect = lower value",0.947
same,normalized growth,"S. cerevisiae deletion strains, locus YML120C, strain ndi1, stronger effect = lower value",1.04
same,normalized growth,"S. cerevisiae deletion strains, locus YML124C, strain tub3, stronger effect = lower value",0.985
same,normalized growth,"S. cerevisiae deletion strains, locus YMR058W, strain fet3, stronger effect = lower value",1.02
same,normalized growth,"S. cerevisiae deletion strains, locus YMR078C, strain ctf18, stronger effect = lower value",0.984
same,normalized growth,"S. cerevisiae deletion strains, locus YMR125W, strain sto1, stronger effect = lower value",0.986
same,normalized growth,"S. cerevisiae deletion strains, locus YMR129W, stronger effect = lower value",1.02
same,normalized growth,"S. cerevisiae deletion strains, locus YMR205C, strain PFK2, stronger effect = lower value",1.02
same,normalized growth,"S. cerevisiae deletion strains, locus YMR223W, strain ubp8, stronger effect = lower value",0.94
same,normalized growth,"S. cerevisiae deletion strains, locus YMR231W, strain pep5, stronger effect = lower value",1.02
same,normalized growth,"S. cerevisiae deletion strains, locus YMR263W, strain SAP30, stronger effect = lower value",1.02
same,normalized growth,"S. cerevisiae deletion strains, locus YMR307W, strain GAS1, stronger effect = lower value",0.945
same,normalized growth,"S. cerevisiae deletion strains, locus YNL067W, strain RPL9B, stronger effect = lower value",1.02
same,normalized growth,"S. cerevisiae deletion strains, locus YNL071W, strain lat1, stronger effect = lower value",1.03
same,normalized growth,"S. cerevisiae deletion strains, locus YNL128W, strain TEP1, stronger effect = lower value",1.01
same,normalized growth,"S. cerevisiae deletion strains, locus YNL153C, strain GIM3, stronger effect = lower value",1.04
same,normalized growth,"S. cerevisiae deletion strains, locus YNL209W, strain ssb2, stronger effect = lower value",1.02
same,normalized growth,"S. cerevisiae deletion strains, locus YNL233W, strain BNI4, stronger effect = lower value",1.02
same,normalized growth,"S. cerevisiae deletion strains, locus YNL248C, strain rpa49, stronger effect = lower value",0.972
same,normalized growth,"S. cerevisiae deletion strains, locus YNL250W, strain rad50, stronger effect = lower value",0.987
same,normalized growth,"S. cerevisiae deletion strains, locus YNL271C, strain bni1, stronger effect = lower value",0.985
same,normalized growth,"S. cerevisiae deletion strains, locus YNL298W, strain CLA4, stronger effect = lower value",0.94
same,normalized growth,"S. cerevisiae deletion strains, locus YNL307C, strain MCK1, stronger effect = lower value",0.954
same,normalized growth,"S. cerevisiae deletion strains, locus YNL322C, strain KRE1 (second series), stronger effect = lower value",1.02
same,normalized growth,"S. cerevisiae deletion strains, locus YNL322C, strain KRE1, stronger effect = lower value",1
same,normalized growth,"S. cerevisiae deletion strains, locus YNR049C, strain mso1, stronger effect = lower value",1.02
same,normalized growth,"S. cerevisiae deletion strains, locus YNR052C, strain pop2, stronger effect = lower value",0.949
same,normalized growth,"S. cerevisiae deletion strains, locus YOL006C, strain TOP1, stronger effect = lower value",0.988
same,normalized growth,"S. cerevisiae deletion strains, locus YOL012C, strain htz1",1.93
same,normalized growth,"S. cerevisiae deletion strains, locus YOL147C, strain pex11, stronger effect = lower value",0.993
same,normalized growth,"S. cerevisiae deletion strains, locus YOR001W, strain rrp6, stronger effect = lower value",1.03
same,normalized growth,"S. cerevisiae deletion strains, locus YOR061W, strain CKA2, stronger effect = lower value",0.975
same,normalized growth,"S. cerevisiae deletion strains, locus YOR069W, strain VPS5, stronger effect = lower value",0.99
same,normalized growth,"S. cerevisiae deletion strains, locus YOR070C, strain gyp1, stronger effect = lower value",1.02
same,normalized growth,"S. cerevisiae deletion strains, locus YOR080W, strain dia2, stronger effect = lower value",1.02
same,normalized growth,"S. cerevisiae deletion strains, locus YOR083W, strain WHI5, stronger effect = lower value",0.992
same,normalized growth,"S. cerevisiae deletion strains, locus YOR106W, strain vam3, stronger effect = lower value",0.998
same,normalized growth,"S. cerevisiae deletion strains, locus YOR136W, strain idh2, stronger effect = lower value",0.978
same,normalized growth,"S. cerevisiae deletion strains, locus YOR144C, strain elg1, stronger effect = lower value",0.987
same,normalized growth,"S. cerevisiae deletion strains, locus YOR184W, strain ser1, stronger effect = lower value",0.872 (active)
same,normalized growth,"S. cerevisiae deletion strains, locus YOR265W, strain rbl2, stronger effect = lower value",1.02
same,normalized growth,"S. cerevisiae deletion strains, locus YOR270C, strain vph1, stronger effect = lower value",1.02
same,normalized growth,"S. cerevisiae deletion strains, locus YOR290C, strain snf2, stronger effect = lower value",1.02
same,normalized growth,"S. cerevisiae deletion strains, locus YOR316C, strain cot1, stronger effect = lower value",0.984
same,normalized growth,"S. cerevisiae deletion strains, locus YPL051W, strain arl3, stronger effect = lower value",1
same,normalized growth,"S. cerevisiae deletion strains, locus YPL055C, strain LGE1, stronger effect = lower value",1.04
same,normalized growth,"S. cerevisiae deletion strains, locus YPL078C, strain atp4, stronger effect = lower value",0.982
same,normalized growth,"S. cerevisiae deletion strains, locus YPL106C, strain sse1, stronger effect = lower value",1.06
same,normalized growth,"S. cerevisiae deletion strains, locus YPL240C, strain hsp82, stronger effect = lower value",1.02
same,normalized growth,"S. cerevisiae deletion strains, locus YPL241C, strain CIN2, stronger effect = lower value",0.998
same,normalized growth,"S. cerevisiae deletion strains, locus YPR119W, strain clb2, stronger effect = lower value",1
same,normalized growth,"S. cerevisiae deletion strains, locus YPR141C, strain kar3, stronger effect = lower value",0.993
same,normalized growth,"S. cerevisiae deletion strains, locus YPR163C, strain tif3, stronger effect = lower value",0.993
same,normalized growth,"S. cerevisiae deletion strains, locus YPR167C, strain met16, stronger effect = lower value",0.99
same,normalized growth,"S. cerevisiae deletion strains, strain wtn01, stronger effect = lower value",0.992
same,normalized growth,"S. cerevisiae strains, strain wild type, stronger effect = lower value",0.999
